Structures are written as SMILES. Inconclusive results are not listed. Active and inactive are the calls of the source. Rule for the calls, unless noted: active = hit-call score of the fitted dose curve at least 0.9, where 1 is the maximum; inactive = score below 0.9.

Test [1] can be described thus: ATG_RORE_CIS: Attagene CIS-FACTORIAL HepG2 Assay for human RAR-related Orphan Receptor Element (RORE) (AID 2282959). Conditions: HepG2 Attagene cis-factorial RORE reporter, mRNA; actives raise or lower the signal. In a few lines: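 Measured here: transcript induction of a cis-regulated reporter in HepG2 cells transiently transfected via FuGene 6. After 24 h, RNA was processed by RT-PCR and fluorescent capillary electrophoresis; DMSO defined baseline activity.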

The nature of test [2]: ATG_Sox_CIS: Attagene CIS-FACTORIAL HepG2 Assay for human SRY-box transcription factor (SOX) (AID 2282960). Conditions: HepG2 Attagene cis-factorial SOX reporter, mRNA; actives raise or lower the signal. The essentials:
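Using transiently transfected HepG2 cells, reporter transcription driven by cis elements was assessed 24 h after dosing. Signal was fluorescence of capillary-separated RT-PCR products, with DMSO defining baseline activity.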

The target of test [3] is Transcription factor Sp1 (Homo sapiens) (UniProt P08047). In words: ATG_Sp1_CIS: Attagene CIS-FACTORIAL HepG2 Assay for human Specificity Protein 1 (Sp1) (AID 2282961). The following applies: HepG2 Sp1 cis-reporter transcription, actives raise or lower the signal. The essentials: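 After transient transfection of HepG2 cells with cis-promoter reporter units and 24 h chemical treatment, reporter transcripts were quantified by RT-PCR and capillary electrophoresis fluorescence. Gain- and loss-of-signal fitted against DMSO.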
Sequence of Transcription factor Sp1 (Homo sapiens) (P08047 whole entry, looked up): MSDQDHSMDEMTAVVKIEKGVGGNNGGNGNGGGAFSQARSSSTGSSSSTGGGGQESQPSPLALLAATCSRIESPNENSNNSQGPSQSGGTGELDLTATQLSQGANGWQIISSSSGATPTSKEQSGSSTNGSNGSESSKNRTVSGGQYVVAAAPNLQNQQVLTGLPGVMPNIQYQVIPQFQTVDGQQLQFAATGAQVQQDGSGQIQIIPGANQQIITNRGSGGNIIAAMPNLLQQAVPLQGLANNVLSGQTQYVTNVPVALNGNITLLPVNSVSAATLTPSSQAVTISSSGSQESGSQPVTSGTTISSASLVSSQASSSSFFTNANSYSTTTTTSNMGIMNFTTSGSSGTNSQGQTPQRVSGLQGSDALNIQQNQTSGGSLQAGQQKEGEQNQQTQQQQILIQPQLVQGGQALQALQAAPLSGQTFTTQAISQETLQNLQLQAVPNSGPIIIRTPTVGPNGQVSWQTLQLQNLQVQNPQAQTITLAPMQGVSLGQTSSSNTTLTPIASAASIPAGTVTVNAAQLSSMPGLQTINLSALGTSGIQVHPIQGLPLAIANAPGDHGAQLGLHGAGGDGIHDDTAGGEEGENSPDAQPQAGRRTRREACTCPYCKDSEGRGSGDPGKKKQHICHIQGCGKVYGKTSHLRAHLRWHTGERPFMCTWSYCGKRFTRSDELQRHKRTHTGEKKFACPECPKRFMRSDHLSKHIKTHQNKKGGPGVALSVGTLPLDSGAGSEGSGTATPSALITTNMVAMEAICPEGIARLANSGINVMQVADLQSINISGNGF

Test [4] can be described thus: ATG_SREBP_CIS: Attagene CIS-FACTORIAL HepG2 Assay for human Sterol Regulatory Element Binding (SREBP) (AID 2282962). Conditions: HepG2 Attagene cis-factorial SREBP reporter, mRNA; actives raise or lower the signal. In a few lines:
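HepG2 cells transiently transfected with multiplexed cis-promoter reporter units sensing endogenous transcription factors; reporter mRNA measured 24 h after dosing by RT-PCR, 6-FAM labeling, HpaI digestion and capillary electrophoresis. Bidirectional fit versus DMSO.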

Test [5] concerns the target Signal transducer and activator of transcription 3 (Homo sapiens) (UniProt P40763). Nature of the test: ATG_STAT3_CIS: Attagene CIS-FACTORIAL HepG2 Assay for human Signal Transducer and Activator of Transcription 3 (STAT3) (AID 2282963). Conditions: HepG2, Attagene cis-factorial STAT3 reporter transcription; actives raise or lower the signal. The essentials:
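Transcript-level reporter assay. HepG2 transient MRTU transfection, 24 h exposure, fluorescence detection after RT-PCR and CE; DMSO baseline.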

Test [6] in a line: ATG_TA_CIS: Attagene CIS-FACTORIAL HepG2 Assay for human TA Basal Promoter (AID 2282964). Conditions: HepG2 Attagene CIS-factorial TA basal promoter reporter; actives raise or lower the signal. In a few lines: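 Background-control readout: TA basal promoter reporter mRNA, fitted in both directions relative to DMSO. Measured by RT-PCR and capillary electrophoresis 24 hours after treating HepG2 human liver cells transiently carrying multiplexed cis-regulated reporter constructs.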

Test [7] can be described thus: ATG_TCF_b_cat_CIS: Attagene CIS-FACTORIAL HepG2 Assay for human T-Cell-Factor with beta-catenin (TCF/b-cat) (AID 2282965). The following applies: HepG2 TCF/beta-catenin cis-reporter transcription, actives raise or lower the signal. The essentials: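 Using capillary electrophoresis as the read-out, labelled reporter cDNA fragments from transiently transfected HepG2 were sized and quantified. Exposure lasted 24 hours; activity in either direction was referenced to DMSO.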

Test [8] can be described thus: ATG_TAL_CIS: Attagene CIS-FACTORIAL HepG2 Assay for human TAL Basal Promoter (AID 2282966).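 Note: background control endpoint measuring basal TAL promoter reporter mRNA not a specific factor.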 Conditions: HepG2 Attagene cis-factorial TAL promoter reporter; actives raise or lower the signal. In a few lines: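 HepG2 cells were transiently transfected with promoter-driven multiplexed reporter units and dosed for 24 h. Reporter mRNA was measured by RT-PCR with capillary electrophoresis fluorescence; bidirectional fits used DMSO as baseline, serving as a background control.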

The nature of test [9]: ATG_TGFb_CIS: Attagene CIS-FACTORIAL HepG2 Assay for human Transforming Growth Factor (TGF) (AID 2282967). Conditions: HepG2 Attagene CIS TGFb reporter, mRNA transcription; actives raise or lower the signal. In a few lines: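 Endogenous TGFB1-linked transcription factor activity read as reporter mRNA via RT-PCR and capillary electrophoresis, 24 h after dosing transiently transfected HepG2 cells. Gain or loss of signal fitted relative to DMSO.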

Test [10] concerns the target Steroid hormone receptor ERR1 (Homo sapiens) (UniProt P11474). Nature of the test: ATG_ERRa_TRANS: Attagene TRANS-FACTORIAL HepG2 Assay for human Estrogen-Related Receptor alpha (ERRa) (AID 2282971; active = hit-call score of the fitted dose curve at least 0.9, where 1 is the maximum). Conditions: HepG2 Attagene TRANS reporter, ERRa transactivation. The essentials: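 HepG2 cells transiently transfected with multiplexed GAL4-UAS reporter units reading chimeric ERRa-Gal4 activity; 24 h compound exposure. Reporter mRNA measured by RT-PCR, 6-FAM labelling, HpaI digest and capillary electrophoresis; gain of signal fitted versus DMSO baseline.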

The target of test [11] is X-box-binding protein 1 (Homo sapiens) (UniProt P17861). Nature of the test: ATG_Xbp1_CIS: Attagene CIS-FACTORIAL HepG2 Assay for human X-box Binding Protein 1 (XBP1) (AID 2282972). Conditions: HepG2 XBP1 cis-element reporter, Attagene multiplex; actives raise or lower the signal. In a few lines:
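HepG2 cells transiently transfected with multiple cis-element reporter units report endogenous TF activity; 24 h exposure, then reporter mRNA measured by RT-PCR, 6-FAM labelling, HpaI digestion and capillary electrophoresis. Bidirectional fitting versus DMSO.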

The nature of test [12]: ATG_M_19_TRANS: Attagene TRANS-FACTORIAL HepG2 Assay for M19 Transcription Factor (Internal Marker) (AID 2282974; active = hit-call score of the fitted dose curve at least 0.9, where 1 is the maximum). Conditions: HepG2 Attagene TRANS-FACTORIAL M19 internal marker reporter. The essentials: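 Gain-of-signal in reporter mRNA, relative to DMSO, was scored from capillary electrophoresis fluorescence. HepG2 cells carried transiently transfected multiple reporter transcription units and were incubated with test chemicals for 24 h.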

Test [13] can be described thus: ATG_GAL4_TRANS: Attagene TRANS-FACTORIAL HepG2 Assay for GAL4 (Internal Marker) (AID 2282976; active = hit-call score of the fitted dose curve at least 0.9, where 1 is the maximum). Conditions: HepG2 Attagene TRANS GAL4 internal marker reporter. The essentials:
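HepG2 cells transiently transfected with multiplexed GAL4-UAS reporter constructs were dosed for 24 h. Reporter mRNA was measured by RT-PCR, 6-FAM primer extension, HpaI digestion and capillary electrophoresis, and gain of signal was fitted relative to DMSO.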

Test [14] has as its target Estrogen-related receptor gamma (Homo sapiens) (UniProt P62508). In words: ATG_ERRg_TRANS: Attagene TRANS-FACTORIAL HepG2 Assay for human Estrogen-Related Receptor gamma (ERRg) (AID 2282977; active = hit-call score of the fitted dose curve at least 0.9, where 1 is the maximum;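 note: hits increase reporter signal over DMSO so potencies reflect activators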). Conditions: HepG2 Attagene TRANS reporter, ERRg transactivation. In a few lines: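 Transfect HepG2 with multiple GAL4-UAS reporter transcription units; dose chemicals 24 h; isolate RNA, reverse-transcribe with oligo(dT), PCR-amplify, label with 6-FAM, digest with HpaI; size fragments by capillary electrophoresis. DMSO serves as negative control.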

Test [15] deals with Nuclear receptor subfamily 1 group I member 3 (Homo sapiens) (UniProt Q14994). Nature of the test: ATG_CAR_TRANS: Attagene TRANS-FACTORIAL HepG2 Assay for human Constitutive Androstane Receptor (CAR) (AID 2282969; active = hit-call score of the fitted dose curve at least 0.9, where 1 is the maximum;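 note: activators raise reporter mRNA above DMSO so AC50 marks induction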). Conditions: HepG2 Attagene TRANS-FACTORIAL CAR reporter. In a few lines:
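HepG2 cells transiently transfected with multiplexed GAL4-UAS reporter units expressing chimeric NR-Gal4 proteins; compound exposure 24 h. Reporter mRNA measured by RT-PCR, 6-FAM labelling, HpaI digestion and capillary electrophoresis; gain-of-signal fitted against DMSO baseline.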

Test [16] has as its target Estrogen receptor (Homo sapiens) (UniProt P03372). Nature of the test: ATG_ERa_TRANS: Attagene TRANS-FACTORIAL HepG2 Assay for human Estrogen Receptor alpha (ERa) (AID 2282970; active = hit-call score of the fitted dose curve at least 0.9, where 1 is the maximum). Conditions: HepG2 Attagene TRANS ERa GAL4 reporter, mRNA. The essentials: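 HepG2 cells transiently transfected with multiplexed GAL4-UAS reporter units; ERa activity read via exogenous chimeric NR-Gal4 protein. After 24 hour compound exposure, reporter mRNA measured by RT-PCR with 6-FAM labelling and capillary electrophoresis; gain-of-signal fitted relative to DMSO.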

Test [17] addresses Bile acid receptor (Homo sapiens) (UniProt Q96RI1). Nature of the test: ATG_FXR_TRANS: Attagene TRANS-FACTORIAL HepG2 Assay for Farnesoid X Receptor (FXR) (AID 2282979; active = hit-call score of the fitted dose curve at least 0.9, where 1 is the maximum;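 note: hits raise reporter mRNA above DMSO so AC50 marks FXR activation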). Conditions: HepG2 Attagene TRANS FXR-GAL4 reporter transcription. In a few lines: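 HepG2 cells transiently transfected with reporter constructs in which a chimeric FXR-GAL4 protein drives a GAL4-UAS reporter; 24 h compound exposure. Reporter mRNA measured by RT-PCR, FAM labelling, HpaI digestion and capillary electrophoresis; gain-of-signal versus DMSO.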

Test [18] has as its target Glucocorticoid receptor (Homo sapiens) (UniProt P04150). In words: ATG_GR_TRANS: Attagene TRANS-FACTORIAL HepG2 Assay for human Glucocorticoid Receptor (GR) (AID 2282978; active = hit-call score of the fitted dose curve at least 0.9, where 1 is the maximum;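 note: activators score as hits since higher reporter transcript over DMSO is fitted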). Conditions: HepG2 Attagene TRANS GR reporter, mRNA transcription. In a few lines: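 HepG2 transient transfection, multiple reporter units, GAL4-UAS under NR-GAL4 chimera control. 24 h treatment. Reporter mRNA by RT-PCR/CE fluorescence, DMSO as negative control.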

Test [19] can be described thus: ATG_VDRE_CIS: Attagene CIS-FACTORIAL HepG2 Assay for human Vitamin D Receptor Element (VDRE) (AID 2282968). Conditions: HepG2 VDRE cis-reporter transcription, actives raise or lower the signal. The essentials: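 RT-PCR/CE readout of reporter mRNA; HepG2, transient transfection, 24 h dosing; DMSO baseline; bidirectional analysis.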

Sequence of Signal transducer and activator of transcription 3 (Homo sapiens) (P40763 whole entry, looked up): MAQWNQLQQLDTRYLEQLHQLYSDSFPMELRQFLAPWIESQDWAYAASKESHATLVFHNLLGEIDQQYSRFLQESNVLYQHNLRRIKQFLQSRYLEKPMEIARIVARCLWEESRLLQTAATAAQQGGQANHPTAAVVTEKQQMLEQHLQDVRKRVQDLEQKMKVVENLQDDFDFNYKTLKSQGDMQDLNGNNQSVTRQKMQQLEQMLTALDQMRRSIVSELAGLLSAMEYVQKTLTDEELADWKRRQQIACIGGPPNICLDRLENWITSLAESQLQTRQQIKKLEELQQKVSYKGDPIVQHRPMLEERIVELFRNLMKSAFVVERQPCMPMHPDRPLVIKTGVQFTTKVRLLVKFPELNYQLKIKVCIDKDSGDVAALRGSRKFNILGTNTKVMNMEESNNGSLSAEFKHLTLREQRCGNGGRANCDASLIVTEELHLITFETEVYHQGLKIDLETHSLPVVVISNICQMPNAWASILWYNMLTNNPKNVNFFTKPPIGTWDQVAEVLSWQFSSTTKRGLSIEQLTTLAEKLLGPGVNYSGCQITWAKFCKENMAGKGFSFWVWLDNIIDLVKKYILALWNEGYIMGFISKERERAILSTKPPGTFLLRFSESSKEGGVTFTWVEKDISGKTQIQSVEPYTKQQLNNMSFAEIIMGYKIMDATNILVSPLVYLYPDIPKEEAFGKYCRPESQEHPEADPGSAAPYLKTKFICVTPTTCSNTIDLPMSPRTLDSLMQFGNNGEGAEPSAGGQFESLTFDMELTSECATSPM
Sequence of X-box-binding protein 1 (Homo sapiens) (P17861 whole entry, looked up): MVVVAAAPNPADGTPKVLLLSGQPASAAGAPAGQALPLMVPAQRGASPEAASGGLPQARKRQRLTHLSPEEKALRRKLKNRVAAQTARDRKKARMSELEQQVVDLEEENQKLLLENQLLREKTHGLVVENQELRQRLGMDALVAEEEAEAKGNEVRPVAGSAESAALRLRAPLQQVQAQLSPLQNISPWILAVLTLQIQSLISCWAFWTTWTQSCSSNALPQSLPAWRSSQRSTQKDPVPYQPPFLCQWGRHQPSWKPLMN
Sequence of Nuclear receptor subfamily 1 group I member 3 (Homo sapiens) (Q14994 whole entry, looked up, the tested form may be a part): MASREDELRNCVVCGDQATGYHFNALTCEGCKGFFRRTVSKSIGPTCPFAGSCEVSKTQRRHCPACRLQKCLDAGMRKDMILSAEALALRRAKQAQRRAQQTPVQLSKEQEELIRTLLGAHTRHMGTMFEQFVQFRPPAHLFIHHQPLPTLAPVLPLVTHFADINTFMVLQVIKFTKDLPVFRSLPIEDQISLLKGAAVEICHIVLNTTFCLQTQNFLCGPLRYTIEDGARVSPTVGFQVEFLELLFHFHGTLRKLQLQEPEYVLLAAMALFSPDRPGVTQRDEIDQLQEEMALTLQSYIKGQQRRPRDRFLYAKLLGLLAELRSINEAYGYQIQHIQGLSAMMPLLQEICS
Sequence of Glucocorticoid receptor (Homo sapiens) (P04150 whole entry, looked up, the tested form may be a part): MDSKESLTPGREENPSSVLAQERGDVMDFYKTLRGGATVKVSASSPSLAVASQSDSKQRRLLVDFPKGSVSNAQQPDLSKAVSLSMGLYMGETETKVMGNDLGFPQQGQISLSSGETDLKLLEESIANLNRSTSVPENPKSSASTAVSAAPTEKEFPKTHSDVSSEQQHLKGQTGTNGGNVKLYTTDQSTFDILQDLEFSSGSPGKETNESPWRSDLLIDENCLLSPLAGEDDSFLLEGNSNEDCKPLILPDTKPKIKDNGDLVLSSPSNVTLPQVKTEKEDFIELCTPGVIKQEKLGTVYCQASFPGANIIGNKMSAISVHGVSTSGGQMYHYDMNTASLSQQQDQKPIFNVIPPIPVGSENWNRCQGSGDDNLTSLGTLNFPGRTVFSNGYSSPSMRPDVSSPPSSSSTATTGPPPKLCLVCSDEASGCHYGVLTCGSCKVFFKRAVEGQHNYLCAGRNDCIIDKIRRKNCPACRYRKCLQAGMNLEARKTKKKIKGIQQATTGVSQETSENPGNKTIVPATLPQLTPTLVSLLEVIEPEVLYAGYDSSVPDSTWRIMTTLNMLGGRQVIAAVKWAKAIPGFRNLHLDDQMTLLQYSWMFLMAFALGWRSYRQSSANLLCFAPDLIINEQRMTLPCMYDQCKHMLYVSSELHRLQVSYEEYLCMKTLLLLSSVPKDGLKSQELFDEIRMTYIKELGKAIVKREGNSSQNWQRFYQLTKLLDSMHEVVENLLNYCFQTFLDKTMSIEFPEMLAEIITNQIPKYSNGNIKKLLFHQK
Sequence of Steroid hormone receptor ERR1 (Homo sapiens) (P11474 whole entry, looked up, the tested form may be a part): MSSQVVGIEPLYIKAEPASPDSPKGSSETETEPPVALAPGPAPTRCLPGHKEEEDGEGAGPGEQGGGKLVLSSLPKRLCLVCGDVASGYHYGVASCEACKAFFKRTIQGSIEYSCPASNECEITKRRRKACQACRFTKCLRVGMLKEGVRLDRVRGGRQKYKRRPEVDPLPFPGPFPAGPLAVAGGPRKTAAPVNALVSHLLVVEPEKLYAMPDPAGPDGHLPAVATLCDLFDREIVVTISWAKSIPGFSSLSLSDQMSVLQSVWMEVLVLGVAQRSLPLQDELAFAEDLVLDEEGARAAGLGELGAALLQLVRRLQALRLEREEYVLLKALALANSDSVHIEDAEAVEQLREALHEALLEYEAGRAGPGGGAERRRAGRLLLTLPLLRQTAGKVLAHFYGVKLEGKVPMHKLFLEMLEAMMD
Sequence of Estrogen-related receptor gamma (Homo sapiens) (P62508 whole entry, looked up, the tested form may be a part): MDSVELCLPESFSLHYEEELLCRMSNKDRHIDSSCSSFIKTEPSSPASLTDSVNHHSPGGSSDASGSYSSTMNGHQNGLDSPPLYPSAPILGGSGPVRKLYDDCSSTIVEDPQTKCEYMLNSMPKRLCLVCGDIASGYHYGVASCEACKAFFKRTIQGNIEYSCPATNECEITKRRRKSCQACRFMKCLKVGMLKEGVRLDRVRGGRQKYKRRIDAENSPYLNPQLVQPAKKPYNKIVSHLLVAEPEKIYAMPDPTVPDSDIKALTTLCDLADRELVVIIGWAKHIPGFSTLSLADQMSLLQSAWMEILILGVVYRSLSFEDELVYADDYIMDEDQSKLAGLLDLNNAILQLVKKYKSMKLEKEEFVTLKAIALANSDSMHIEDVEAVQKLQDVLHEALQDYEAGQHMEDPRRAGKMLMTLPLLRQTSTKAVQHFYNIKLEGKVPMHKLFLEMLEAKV
Sequence of Estrogen receptor (Homo sapiens) (P03372 whole entry, looked up, the tested form may be a part): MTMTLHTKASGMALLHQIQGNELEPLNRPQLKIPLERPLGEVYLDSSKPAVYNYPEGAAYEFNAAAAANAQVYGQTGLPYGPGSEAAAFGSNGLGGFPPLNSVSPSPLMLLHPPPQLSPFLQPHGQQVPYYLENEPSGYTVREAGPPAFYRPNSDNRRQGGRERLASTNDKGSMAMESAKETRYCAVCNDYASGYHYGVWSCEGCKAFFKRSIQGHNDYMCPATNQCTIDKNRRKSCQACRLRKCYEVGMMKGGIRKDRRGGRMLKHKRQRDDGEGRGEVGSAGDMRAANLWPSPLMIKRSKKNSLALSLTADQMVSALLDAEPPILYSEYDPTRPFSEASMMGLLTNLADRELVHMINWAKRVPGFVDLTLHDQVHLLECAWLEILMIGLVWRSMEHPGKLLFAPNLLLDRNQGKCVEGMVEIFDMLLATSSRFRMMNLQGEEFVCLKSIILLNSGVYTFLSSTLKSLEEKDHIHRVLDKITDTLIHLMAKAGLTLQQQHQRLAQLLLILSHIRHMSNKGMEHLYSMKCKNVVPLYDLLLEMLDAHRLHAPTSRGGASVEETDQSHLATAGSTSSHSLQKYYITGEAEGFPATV
Sequence of Bile acid receptor (Homo sapiens) (Q96RI1 whole entry, looked up, the tested form may be a part): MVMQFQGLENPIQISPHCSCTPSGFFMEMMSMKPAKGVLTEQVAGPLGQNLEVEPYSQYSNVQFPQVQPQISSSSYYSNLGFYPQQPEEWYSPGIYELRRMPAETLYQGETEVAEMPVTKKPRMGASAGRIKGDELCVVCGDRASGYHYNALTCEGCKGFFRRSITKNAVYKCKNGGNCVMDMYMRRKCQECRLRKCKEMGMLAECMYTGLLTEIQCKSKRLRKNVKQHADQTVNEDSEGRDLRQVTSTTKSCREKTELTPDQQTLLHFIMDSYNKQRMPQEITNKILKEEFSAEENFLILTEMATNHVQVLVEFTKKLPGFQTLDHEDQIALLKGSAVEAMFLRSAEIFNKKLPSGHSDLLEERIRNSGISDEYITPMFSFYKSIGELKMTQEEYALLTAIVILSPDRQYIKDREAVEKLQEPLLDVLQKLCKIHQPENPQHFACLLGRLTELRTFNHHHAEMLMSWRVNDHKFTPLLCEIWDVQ

For `O=[N+]([O-])c1cccc2ccccc12`, the result in [1], in test [2], in test [3], in [4], in test [5] and in test [6] was inactive. For the same compound, the outcome in test [7], in [8], in test [9], in test [10], in test [11] and in [12] was inactive. Besides, the result in test [13] and in test [14] was inactive.
As to `CC(C)(C)c1ccc(CCOc2ncnc3ccccc23)cc1`, the compound was classed as inactive in [1], in test [2], in test [3], in test [4], in test [5] and in test [6]. Besides, the outcome in test [7], in test [8], in test [9], in test [15], in [16] and in test [11] was inactive. For the same compound, the compound was classed as inactive in [12] and in [17].
Take `C=CC(=O)[O][Sn]([CH2]CCC)([CH2]CCC)[CH2]CCC`: the compound was classed as inactive in test [1], in test [6], in test [7], in test [8], in test [10] and in test [12]. For the same compound, the compound was classed as inactive in test [18] and in test [17]. Further, the AC50 (in general, the concentration giving half of the maximal activity seen) in test [2] was 0.67 µM (active); in test [3], 0.504 µM (active); in [4] it was 0.189 µM (active); in test [5], 0.657 µM (active); in [9], 0.367 µM (active); in test [11], 0.412 µM (active).
`CC(C)[C@H](C(=O)OC(C#N)c1cccc(Oc2ccccc2)c1)c1ccc(OC(F)F)cc1` (stereo partly drawn): the result in test [1], in test [2], in test [3], in test [4], in [5] and in test [6] was inactive. In addition, the compound was called inactive in test [7], in [8], in test [9], in test [15], in [10] and in test [11]. Also, the outcome in [13], in test [14] and in test [18] was inactive.
Consider `Cc1cc(-c2cc(C)c(N)c(C)c2)cc(C)c1N`, for which the compound was called inactive in [1], in test [2], in [3], in test [4], in [5] and in [6]. Further, the compound was classed as inactive in test [8], in [9], in [19], in test [15], in test [16] and in test [11]. Also, the compound was called inactive in test [12] and in test [18].
For the compound `Cl[C@H]1OCCO[C@@H]1Cl`, the outcome in test [1], in test [2], in test [3], in [4], in test [5] and in test [6] was inactive. In addition, the compound was classed as inactive in [7], in test [8], in test [9], in [10], in [11] and in [12]. In test [14], the compound was called inactive.
Regarding `CCCCN(CCCC)C(=S)S`, the call in test [1], in test [3], in test [5], in [6], in test [8] and in test [9] was inactive. Further, the compound was classed as inactive in test [16] and in test [14]. The concentration at half-maximal activity (AC50) is 50.1 µM (active) in [2], 128 µM (active) in [4], 166 µM (active) in test [7] and 70.5 µM (active) in test [11].
Turning to `O=C(NC(=O)c1c(F)cccc1F)Nc1cc(Cl)c(OC(F)(F)C(F)C(F)(F)F)cc1Cl` (stereo not drawn), the outcome in [1], in test [2], in test [3], in [4], in test [5] and in test [6] was inactive. In addition, the compound was called inactive in test [7], in test [8], in test [9] and in test [11].
For `ClCc1ccccc1CCl`, the compound was classed as inactive in test [1], in [4], in test [6], in test [9], in test [15] and in test [16]. Moreover, the AC50 was 22.6 µM (active) in [2]; 33.4 µM (active) in [3]; 33.4 µM (active) in [5]; 16.5 µM (active) in test [8]; 13.5 µM (active) in test [19]; 12.6 µM (active) in [11].

These data come from PubChem BioAssay (EPA / NIEHS).
